Among the data in PubChem BioAssay (EPA / NIEHS) are outcome and AC50 values, retold here.

In general, AC50 refers to the concentration giving half of the maximal activity seen.

Inconclusive results are not listed. Activity calls are given as the source filed them. How the source made its calls, unless noted: active means hit-call score of the fitted dose curve at least 0.9, where 1 is the maximum; inactive means score below 0.9.

For assay [1], the target named is CCAAT/enhancer-binding protein beta (Homo sapiens) (UniProt P17676). In words: ATG_C_EBP_CIS: Attagene CIS-FACTORIAL HepG2 Assay for human CCAAT/Enhancer Binding Protein (C/EBP) beta (AID 2282927). Particulars: HepG2 Attagene cis-factorial transcription factor reporter; actives raise or lower the signal. The method, boiled down: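 Endogenous C/EBPb-driven reporter transcripts measured in transfected human HepG2 cells at 24 h via RT-PCR and capillary electrophoresis of labelled fragments. Activity fitted in both directions relative to DMSO baseline.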
Sequence of CCAAT/enhancer-binding protein beta (Homo sapiens) (P17676 whole entry, looked up, the tested form may be a part): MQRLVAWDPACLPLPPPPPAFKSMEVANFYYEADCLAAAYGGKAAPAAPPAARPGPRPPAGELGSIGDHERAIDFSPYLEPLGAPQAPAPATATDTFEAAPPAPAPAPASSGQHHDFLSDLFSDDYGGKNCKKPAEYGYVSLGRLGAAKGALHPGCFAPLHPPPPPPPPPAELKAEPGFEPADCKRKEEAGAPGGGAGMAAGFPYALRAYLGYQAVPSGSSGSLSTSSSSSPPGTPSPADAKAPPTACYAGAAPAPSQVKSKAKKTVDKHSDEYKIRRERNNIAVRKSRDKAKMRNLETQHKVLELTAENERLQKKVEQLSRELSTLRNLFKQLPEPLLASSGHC

The nature of assay [2]: ATG_BRE_CIS: Attagene CIS-FACTORIAL HepG2 Assay for human Bone Morphogenetic Protein (BMP) Response Element (BRE) (AID 2282933). Particulars: HepG2 BMP response element reporter, Attagene transcription factor profiling; actives raise or lower the signal. The gist of the method: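 Fluorescence-labelled reporter cDNA fragments, separated by capillary electrophoresis, gave the signal for this component of a 52-readout multiplex. HepG2 cells were transfected, exposed to chemicals for 24 h, and compared with DMSO using bidirectional fitting.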

Assay [3] is described as follows: ATG_E_Box_CIS: Attagene CIS-FACTORIAL HepG2 Assay for human Enhancer Box (E-box) (AID 2282936). Conditions: HepG2 E-box cis-reporter transcription, actives raise or lower the signal. The gist of the method:
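DMSO served as negative control and baseline for bidirectional fitting. Human hepatoma HepG2 cells, transiently transfected with cis-reporter constructs, were dosed 24 h; reporter mRNA read by RT-PCR and capillary electrophoresis.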

The nature of assay [4]: ATG_M_19_CIS: Attagene CIS-FACTORIAL HepG2 Assay for M19 Transcription Factor (Internal Marker) (AID 2282939). Conditions: HepG2 Attagene CIS-FACTORIAL M19 internal marker reporter; actives raise or lower the signal. The gist of the method: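 HepG2, MRTU transient transfection, 24 h dosing. Total RNA → RT-PCR → 6-FAM primer extension → HpaI digest → CE fluorescence. Bidirectional curve fit, DMSO negative control.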

A short description of assay [5]: ATG_GLI_CIS: Attagene CIS-FACTORIAL HepG2 Assay for human Zinc Finger Protein GLI1 (AID 2282945). Particulars: HepG2, Attagene cis-factorial reporter mRNA, GLI element; actives raise or lower the signal. The gist of the method:
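Bidirectional curve fits relative to DMSO, using reporter mRNA levels from RT-PCR plus capillary electrophoresis. Cells were HepG2 transiently carrying cis-regulated reporter constructs, harvested 24 h after dosing.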

A short description of assay [6]: ATG_M_06_CIS: Attagene CIS-FACTORIAL HepG2 Assay for M06 Transcription Factor (Internal Marker) (AID 2282950). Particulars: HepG2 Attagene CIS-FACTORIAL M06 internal marker reporter; actives raise or lower the signal. The gist of the method: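 Measured 24 h post-dosing in transiently transfected HepG2 cells, this internal-marker endpoint reports reporter mRNA via RT-PCR with fluorescent primer extension and capillary electrophoresis. DMSO served as negative control and baseline for bidirectional fitting.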

Assay [7] is described as follows: ATG_PBREM_CIS: Attagene CIS-FACTORIAL HepG2 Assay for human Phenobarbital-responsive Enhancer Module (PBREM) (AID 2282955). Particulars: HepG2 PBREM cis-reporter, Attagene multiplexed transcription; actives raise or lower the signal. The gist of the method: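 Multiplexed cis-reporter readout in human hepatoma HepG2 cells; PBREM-regulated transcript quantified after 24 h exposure by fluorescent RT-PCR fragment analysis. Signal changes up or down fitted relative to DMSO.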

A short description of assay [8]: ATG_M_19_TRANS: Attagene TRANS-FACTORIAL HepG2 Assay for M19 Transcription Factor (Internal Marker) (AID 2282974; active means hit-call score of the fitted dose curve at least 0.9, where 1 is the maximum). Conditions: HepG2 Attagene TRANS-FACTORIAL M19 internal marker reporter. The method, boiled down: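 Multiplexed TRANS format: HepG2 liver cells bearing transient GAL4-UAS reporter units, chemical treatment 24 h, reporter transcripts quantified by RT-PCR plus capillary electrophoresis. DMSO defines baseline.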

For assay [9], the target named is Nuclear respiratory factor 1 (Homo sapiens) (UniProt Q16656). In words: ATG_NRF1_CIS: Attagene CIS-FACTORIAL HepG2 Assay for human Nuclear Respiratory Factor 1 (NRF1) Orphan Gene (AID 2282987). Particulars: HepG2 NRF1 cis-element reporter, Attagene multiplex; actives raise or lower the signal. The gist of the method:
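Reporter mRNA induction or loss in HepG2 cells after 24 h dosing; cis-regulated reporter constructs report endogenous transcription-factor activity. Quantified by RT-PCR/capillary electrophoresis fluorescence, DMSO-referenced.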

Assay [10] in a line: ATG_NF_kB_CIS: Attagene CIS-FACTORIAL HepG2 Assay for human Nuclear Factor Kappa B (NF-kB) (AID 2282991). Particulars: HepG2 Attagene cis-factorial NF-kB reporter mRNA; actives raise or lower the signal. The gist of the method: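 DMSO served as negative control and baseline for bidirectional curve fitting. Transiently transfected HepG2 cells were dosed for 24 h, then reporter transcripts were measured by RT-PCR with capillary electrophoresis detection.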

Assay [11] can be described thus: TOX21_p53_BLA_p2_viability: Viability Assessment in the Tox21 HCT-116 p53 Agonism Beta-lactamase Assay, Phase 2 (AID 2283591; active means hit-call score of the fitted dose curve at least 0.9, where 1 is the maximum;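 further: compound exposure lasted 16 h at 37 °C; actives lower the ATP signal meaning cytotoxicity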). The gist of the method:
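Cytotoxicity readout: CellTiter-Glo ATP luminescence, 30 min at room temperature, after the beta-lactamase read. Cells were HCT116 exposed 16 h at 37C to compounds pin-transferred at 217-fold dilution from DMSO stocks.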

For assay [12], the target named is Cellular tumor antigen p53 (Homo sapiens) (UniProt P04637). In words: TOX21_p53_BLA_p2_ratio: Tox21 HCT-116 p53 Agonism Beta-lactamase Assay, Ratio, Phase 2 (AID 2283592; active means hit-call score of the fitted dose curve at least 0.9, where 1 is the maximum). The method, boiled down:
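In this cell-based reporter format, HCT116 cells were dosed with chemicals delivered from DMSO by 217-fold dilution and incubated 16 h at 37C. Emission at 460 and 530 nm after 2 h CCF4-AM loading provided the ratio, fitted upward versus DMSO.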

Assay [13] has the same target. In words: TOX21_p53_BLA_p3_ratio: Tox21 HCT-116 p53 Agonism Beta-lactamase Assay, Ratio, Phase 3 (AID 2283596; active means hit-call score of the fitted dose curve at least 0.9, where 1 is the maximum). The gist of the method: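 HCT116 p53-bla cells (4000/well) given compound in DMSO (217-fold dilution) after 5 h, incubated 16 h at 37C. CCF4-AM substrate 2 h at room temperature; 460/530 nm emission ratio, gain fitted against DMSO.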
Assay [14] has the same target. Briefly: TOX21_p53_BLA_p5_ratio: Tox21 HCT-116 p53 Agonism Beta-lactamase Assay, Ratio, Phase 5 (AID 2283599; active means hit-call score of the fitted dose curve at least 0.9, where 1 is the maximum). The gist of the method: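 Beta-lactamase reporter ratio (blue 460 nm over green 530 nm, 405 nm excitation) after 2 h CCF4-AM loading, in HCT-116 cells exposed 16 h at 37 C to compounds pinned at 217-fold dilution. Increases relative to DMSO baseline scored.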

Assay [15] is described as follows: ATG_M_06_TRANS: Attagene TRANS-FACTORIAL HepG2 Assay for M06 Transcription Factor (Internal Marker) (AID 2282983; active means hit-call score of the fitted dose curve at least 0.9, where 1 is the maximum;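 further: reporter transcript level by RT-PCR then capillary electrophoresis fluorescence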). Particulars: HepG2 Attagene TRANS M06 internal marker reporter. The method, boiled down:
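After a 24 h chemical treatment of transfected HepG2, RNA underwent DNase I treatment, reverse transcription and reporter-specific PCR; labelled, HpaI-digested products were sized by capillary electrophoresis. Signal increase relative to DMSO defined activity.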

Assay [16] has as its target Nuclear receptor subfamily 4 group A member 2 (Homo sapiens) (UniProt P43354). In words: ATG_NURR1_TRANS: Attagene TRANS-FACTORIAL HepG2 Assay for human Nuclear Receptor Related Protein 1 (NURR1) (AID 2282985; active means hit-call score of the fitted dose curve at least 0.9, where 1 is the maximum). Conditions: HepG2 Attagene TRANS reporter, mRNA readout. The gist of the method: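 Cells: HepG2, transiently transfected. Exposure: 24 h. Detection: fluorescence of labelled RT-PCR products separated by capillary electrophoresis; upward fit versus DMSO.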

In assay [17] the target is human Retinoid X Receptor beta (RXRb), RXRB (gene 6257) (UniProt P28702). Briefly: ATG_RXRb_TRANS: Attagene TRANS-FACTORIAL HepG2 Assay for human Retinoid X Receptor beta (RXRb) (AID 2283013; active means hit-call score of the fitted dose curve at least 0.9, where 1 is the maximum). The method, boiled down:
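Multiplexed TRANS reporter assay in HepG2; 24 h dosing; reporter mRNA by RT-PCR/CE fluorescence; gain-of-signal relative to DMSO.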

Assay [18] is described as follows: ATG_AP_1_CIS: Attagene CIS-FACTORIAL HepG2 Assay for human Activator Protein 1 (AP-1) (AID 2282931). Particulars: HepG2 Attagene cis-factorial AP-1 reporter mRNA; actives raise or lower the signal. The method, boiled down:
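We transfected HepG2 cells transiently with a set of cis-regulated reporter transcription units, dosed them for 24 h, and quantified reporter mRNA via RT-PCR and capillary electrophoresis, scoring gain or loss of signal relative to DMSO.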

Assay [19] in a line: ATG_RORE_CIS: Attagene CIS-FACTORIAL HepG2 Assay for human RAR-related Orphan Receptor Element (RORE) (AID 2282959). Conditions: HepG2 Attagene cis-factorial RORE reporter, mRNA; actives raise or lower the signal. The gist of the method: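 Transfect HepG2 with MRTUs; treat 24 h; extract RNA; RT with oligo(dT); PCR with reporter-specific primers; 6-FAM primer extension; HpaI digest 2 h at 37 C; capillary electrophoresis. Fit vs DMSO, bidirectional.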

The target of assay [20] is Hepatocyte nuclear factor 4-alpha (Homo sapiens) (UniProt P41235). In words: ATG_HNF4a_TRANS: Attagene TRANS-FACTORIAL HepG2 Assay for human Hepatocyte Nuclear Factor 4 alpha (HNF4a) (AID 2282982; active means hit-call score of the fitted dose curve at least 0.9, where 1 is the maximum). Conditions: HepG2 HNF4a transactivation reporter, mRNA readout. The gist of the method:
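Transfected HepG2 reporter cells are dosed for 24 h; reporter RNA is reverse-transcribed, amplified, fluorescently labelled and HpaI-digested before CE sizing. Positive-direction fit against DMSO.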

Sequence of Cellular tumor antigen p53 (Homo sapiens) (P04637 whole entry, looked up): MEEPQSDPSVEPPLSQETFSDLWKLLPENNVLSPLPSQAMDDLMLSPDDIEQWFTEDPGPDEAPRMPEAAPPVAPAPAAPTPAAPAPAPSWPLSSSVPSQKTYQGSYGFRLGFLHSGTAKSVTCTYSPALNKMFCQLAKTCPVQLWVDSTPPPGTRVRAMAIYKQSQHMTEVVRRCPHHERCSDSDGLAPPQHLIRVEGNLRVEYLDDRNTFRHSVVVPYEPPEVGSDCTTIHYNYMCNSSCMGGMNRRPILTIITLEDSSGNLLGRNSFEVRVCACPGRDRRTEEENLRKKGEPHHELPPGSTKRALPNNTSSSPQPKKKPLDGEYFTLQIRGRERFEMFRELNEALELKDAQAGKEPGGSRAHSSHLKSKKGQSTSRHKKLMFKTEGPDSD
Sequence of Nuclear receptor subfamily 4 group A member 2 (Homo sapiens) (P43354 whole entry, looked up): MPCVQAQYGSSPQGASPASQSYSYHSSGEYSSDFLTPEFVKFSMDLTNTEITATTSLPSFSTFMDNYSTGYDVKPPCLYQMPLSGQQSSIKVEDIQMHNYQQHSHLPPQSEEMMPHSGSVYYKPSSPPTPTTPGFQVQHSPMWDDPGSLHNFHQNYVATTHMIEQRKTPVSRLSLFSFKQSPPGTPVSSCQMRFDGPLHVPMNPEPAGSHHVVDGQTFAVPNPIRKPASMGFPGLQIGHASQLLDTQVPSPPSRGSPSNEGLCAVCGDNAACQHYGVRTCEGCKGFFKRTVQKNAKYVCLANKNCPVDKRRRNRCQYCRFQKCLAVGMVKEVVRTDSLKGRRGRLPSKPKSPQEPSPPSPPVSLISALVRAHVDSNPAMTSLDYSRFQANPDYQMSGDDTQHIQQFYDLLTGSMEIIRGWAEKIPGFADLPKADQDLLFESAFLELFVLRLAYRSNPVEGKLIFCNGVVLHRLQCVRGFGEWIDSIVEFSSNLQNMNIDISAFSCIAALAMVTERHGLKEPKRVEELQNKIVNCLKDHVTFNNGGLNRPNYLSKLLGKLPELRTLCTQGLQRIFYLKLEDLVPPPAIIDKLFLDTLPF
Sequence of human Retinoid X Receptor beta (RXRb), RXRB (gene 6257) (P28702 whole entry, looked up): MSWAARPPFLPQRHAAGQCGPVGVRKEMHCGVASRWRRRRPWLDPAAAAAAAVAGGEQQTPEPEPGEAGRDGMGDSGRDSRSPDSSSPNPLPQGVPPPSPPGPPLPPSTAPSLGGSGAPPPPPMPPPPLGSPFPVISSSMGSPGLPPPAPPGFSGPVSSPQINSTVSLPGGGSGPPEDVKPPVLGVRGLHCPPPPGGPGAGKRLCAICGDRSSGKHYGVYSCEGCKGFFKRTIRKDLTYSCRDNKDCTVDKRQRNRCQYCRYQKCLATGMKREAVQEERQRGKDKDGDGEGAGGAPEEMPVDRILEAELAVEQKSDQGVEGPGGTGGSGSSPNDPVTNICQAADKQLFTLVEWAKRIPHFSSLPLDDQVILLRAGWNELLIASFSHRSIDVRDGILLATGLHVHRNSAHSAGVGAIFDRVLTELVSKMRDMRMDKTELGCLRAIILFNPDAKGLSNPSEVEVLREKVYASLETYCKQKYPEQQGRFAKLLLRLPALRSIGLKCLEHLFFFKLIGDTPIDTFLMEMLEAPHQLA
Sequence of Nuclear respiratory factor 1 (Homo sapiens) (Q16656 whole entry, looked up): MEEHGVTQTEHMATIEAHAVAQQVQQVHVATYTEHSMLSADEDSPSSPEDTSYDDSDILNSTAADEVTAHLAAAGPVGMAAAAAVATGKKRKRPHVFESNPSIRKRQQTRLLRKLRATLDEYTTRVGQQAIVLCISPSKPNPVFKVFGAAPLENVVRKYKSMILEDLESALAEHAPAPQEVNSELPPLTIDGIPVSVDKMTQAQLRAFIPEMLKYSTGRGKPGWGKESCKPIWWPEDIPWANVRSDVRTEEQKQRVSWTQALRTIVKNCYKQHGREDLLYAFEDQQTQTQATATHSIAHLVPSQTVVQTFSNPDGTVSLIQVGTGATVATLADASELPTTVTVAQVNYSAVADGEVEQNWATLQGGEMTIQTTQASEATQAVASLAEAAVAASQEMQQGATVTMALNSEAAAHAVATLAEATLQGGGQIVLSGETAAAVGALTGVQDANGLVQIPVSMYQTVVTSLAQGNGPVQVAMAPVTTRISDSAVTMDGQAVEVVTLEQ
Sequence of Hepatocyte nuclear factor 4-alpha (Homo sapiens) (P41235 whole entry, looked up): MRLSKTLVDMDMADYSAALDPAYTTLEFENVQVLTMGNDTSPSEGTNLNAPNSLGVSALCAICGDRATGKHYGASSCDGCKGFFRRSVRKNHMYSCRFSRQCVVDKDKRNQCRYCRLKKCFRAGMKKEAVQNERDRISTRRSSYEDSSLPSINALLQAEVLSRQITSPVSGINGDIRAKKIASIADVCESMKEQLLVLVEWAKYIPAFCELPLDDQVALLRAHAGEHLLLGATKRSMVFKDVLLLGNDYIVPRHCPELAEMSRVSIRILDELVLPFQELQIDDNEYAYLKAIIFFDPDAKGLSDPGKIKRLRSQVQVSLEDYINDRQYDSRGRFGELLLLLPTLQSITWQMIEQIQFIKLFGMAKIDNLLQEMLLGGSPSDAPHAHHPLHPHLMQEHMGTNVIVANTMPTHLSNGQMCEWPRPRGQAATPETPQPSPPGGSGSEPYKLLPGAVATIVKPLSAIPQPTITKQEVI

Regarding `C=CCN(CC=C)C(=O)C(Cl)Cl`, the outcome in assay [1], in assay [2], in assay [3], in assay [4], in assay [5] and in [6] was inactive. In addition, the result in assay [7], in [8], in assay [9], in assay [10], in assay [11] and in assay [12] was inactive. Further, the outcome in assay [13] and in assay [14] was inactive.

As for `CCc1cccc(C)c1N(C(=O)CCl)[C@@H](C)COC`, the call in [2], in [5], in assay [6], in [7], in assay [8] and in assay [15] was inactive. Moreover, the result in assay [16], in assay [9], in [10], in assay [17], in assay [11] and in assay [12] was inactive. Moreover, the result in assay [13] and in assay [14] was inactive.

Regarding `CCc1cc(C)cc(CC)c1-c1c(OC(=O)C(C)(C)C)n2n(c1=O)CCOCC2`, the result in assay [1], in [18], in assay [4], in assay [5], in [19] and in assay [8] was inactive. For the same compound, the compound was classed as inactive in assay [20], in assay [16], in assay [9] and in assay [10].

In the case of `CC(C)C(=O)Cl`, the call in [18], in assay [2], in assay [3], in assay [8], in [9] and in [10] was inactive. The result in [17] was inactive.

`COC(=O)COc1ccc(Cl)cc1Cl`: the compound was called inactive in assay [18], in [3], in [4], in assay [5], in assay [6] and in [19]. The call in assay [8], in assay [20], in [11], in assay [12] and in assay [13] was inactive.

Regarding `C[N+](C)=CCl`, the outcome in assay [1], in assay [18], in [2], in [4], in assay [5] and in assay [6] was inactive. For the same compound, the outcome in assay [20], in assay [15], in [9] and in assay [10] was inactive.

As to `CC1CCCC1.[C-]#[O+].[C-]#[O+].[C-]#[O+].[Mn]`, the outcome in assay [1], in assay [2], in assay [4], in assay [5], in assay [6] and in assay [7] was inactive. Also, the outcome in [19], in assay [8], in assay [10], in assay [17], in assay [11] and in assay [12] was inactive. For the same compound, the result in assay [13] and in [14] was inactive. For the same compound, the AC50 in assay [3] was 16.8 µM (active).

In the case of `ClCC(Cl)Cl`, the result in assay [1], in [18], in [2], in assay [4], in assay [7] and in assay [19] was inactive. Moreover, the compound was called inactive in assay [15], in [9], in assay [10], in assay [17], in assay [11] and in assay [12]. Further, in [14], the outcome was inactive.

For `Clc1ccc(-c2ccccc2)cc1`, the outcome in [1], in assay [2], in [3], in assay [4], in assay [5] and in [7] was inactive. Also, the call in [19], in assay [8], in assay [20], in assay [15], in assay [16] and in assay [10] was inactive. Further, the compound was classed as inactive in assay [17].

On to `CC(C)c1ccc(O)cc1`, for which the compound was called inactive in assay [18], in [5], in assay [6], in [7], in [15] and in assay [9]. Further, the outcome in assay [13] and in [14] was inactive. Besides, the AC50 in assay [17] was 74.9 µM (active).
